Test [1] in a line: nuclear p53 accumulation, HPV+ cells – imaging, p53-positive nuclei imaging, 24 h, 48 h (AID 1508601). Particulars: 24/48 h.
The target in test [2] is Cellular tumor antigen p53 (Homo sapiens) (UniProt P04637). Described as above. Conditions: 24/48 h, stronger effect = higher value.
The mark [3] stands for this setting: measured here: cell number at 24 h, Library stock concentration: 46 uM.
The mark [4] stands for this setting: measured here: cell number at 24 h, Library stock concentration: 278 uM.
[5] abbreviates: measured here: cell number at 24 h, Library stock concentration: 1.67 mM.
Setting [6] is: measured here: cell number at 24 h, Library stock concentration: 3.33 mM.
Where [7] appears, read: measured here: cell number at 24 h, Library stock concentration: 10 mM.
Where [8] appears, read: measured here: cell number at 48 h, Library stock concentration: 46 uM.
Where [9] appears, read: measured here: cell number at 48 h, Library stock concentration: 278 uM.
Setting [10] is: measured here: cell number at 48 h, Library stock concentration: 1.67 mM.
Where [11] appears, read: measured here: cell number at 48 h, Library stock concentration: 3.33 mM.
Where [12] appears, read: measured here: cell number at 48 h, Library stock concentration: 10 mM.
Setting [13] is: Library stock concentration: 46 uM.
Setting [14] is: Library stock concentration: 278 uM.
Setting [15] is: Library stock concentration: 1.67 mM.
Where [16] appears, read: Library stock concentration: 3.33 mM.
Setting [17] is: Library stock concentration: 10 mM.
The mark [18] stands for this setting: measured here: p53 positive nuclei at 24 h, Library stock concentration: 46 uM.
Setting [19] is: measured here: p53 positive nuclei at 24 h, Library stock concentration: 278 uM.
[20] abbreviates: measured here: p53 positive nuclei at 24 h, Library stock concentration: 1.67 mM.
The mark [21] stands for this setting: measured here: p53 positive nuclei at 24 h, Library stock concentration: 3.33 mM.
Setting [22] is: measured here: p53 positive nuclei at 24 h, Library stock concentration: 10 mM.
Where [23] appears, read: measured here: cell number at 24 h, Library stock concentration: 80 uM.
Setting [24] is: measured here: cell number at 24 h, Library stock concentration: 400 uM.
The mark [25] stands for this setting: measured here: cell number at 24 h, Library stock concentration: 2 mM.
Setting [26] is: measured here: cell number at 48 h, Library stock concentration: 80 uM.
Where [27] appears, read: measured here: cell number at 48 h, Library stock concentration: 400 uM.
The mark [28] stands for this setting: measured here: cell number at 48 h, Library stock concentration: 2 mM.
The mark [29] stands for this setting: Library stock concentration: 80 uM.
Setting [30] is: Library stock concentration: 400 uM.
The mark [31] stands for this setting: Library stock concentration: 2 mM.
Setting [32] is: measured here: p53 positive nuclei at 24 h, Library stock concentration: 80 uM.
The mark [33] stands for this setting: measured here: p53 positive nuclei at 24 h, Library stock concentration: 400 uM.
[34] abbreviates: measured here: p53 positive nuclei at 24 h, Library stock concentration: 2 mM.

“And” between values parts separate entries of the source, which are not always exact repeats. Equal values may be shown once. The whole screen tested about 5,700 compounds, of which about 85 (1%) were called active. Rule as the data show it: active = p53-positive nuclei above about 36% (passing the limit was not always enough); inactive = the rest. This excerpt belongs to a sample that is enriched for actives.

Results on seven compounds are retold here after PubChem BioAssay AID1508601 (ICCB-Longwood Screening Facility, Harvard Medical School, 2020).

Sequence of Cellular tumor antigen p53 (Homo sapiens) (P04637 whole entry, looked up): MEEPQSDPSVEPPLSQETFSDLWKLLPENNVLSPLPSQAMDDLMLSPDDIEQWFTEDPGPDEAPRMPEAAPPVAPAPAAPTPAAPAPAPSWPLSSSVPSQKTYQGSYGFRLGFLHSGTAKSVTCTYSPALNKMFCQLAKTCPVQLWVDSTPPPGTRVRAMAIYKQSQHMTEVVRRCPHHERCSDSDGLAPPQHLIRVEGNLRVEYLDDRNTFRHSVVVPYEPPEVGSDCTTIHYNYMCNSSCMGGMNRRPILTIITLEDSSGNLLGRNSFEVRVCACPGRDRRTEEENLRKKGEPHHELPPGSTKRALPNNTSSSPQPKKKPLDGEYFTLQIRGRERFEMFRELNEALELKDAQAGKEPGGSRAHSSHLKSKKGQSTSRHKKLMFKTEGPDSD

In the case of `Cc1cc(OCc2nnc(SC3CCCC3)n2-c2cccnc2)ccc1-c1ccc(S(C)(=O)=O)cc1`, the nuclei count, normalised in test [1] (setting [3]) was 107%; in test [1] (setting [4]), 112%; in test [1] (setting [5]) it was 74.2%; in test [1] (setting [6]), 78.3%; in test [1] (setting [7]), 53.9%; in test [1] (setting [8]), 114%. Moreover, the nuclei count, normalised in test [1] (setting [9]) is 110%; in test [1] (setting [10]), 69.2%; in test [1] (setting [11]), 66.8%; in test [1] (setting [12]), 36.2%. The p53-positive nuclei, normalised was -0.268% (inactive) in test [2] (setting [13]); -0.012% (inactive) in test [2] (setting [14]); 2.41% (inactive) in test [2] (setting [15]); 3.08% (inactive) in test [2] (setting [16]); 57.1% (active) in test [2] (setting [17]); -0.152% in test [2] (setting [18]). The p53-positive nuclei, normalised was -0.153% in test [2] (setting [19]), 1.05% in test [2] (setting [20]), 0.345% in test [2] (setting [21]) and 46.4% in test [2] (setting [22]).
Take `CC(NC(=O)c1cc(Cl)ccc1Oc1ccc(F)cc1)c1ccc(C(=O)O)cc1` (stereo unspecified): the nuclei count, normalised in test [1] (setting [23]) came out at 115%; in test [1] (setting [24]), 119%; in test [1] (setting [25]) it was 117%; in test [1] (setting [7]), 107%; in test [1] (setting [26]) it was 117%; in test [1] (setting [27]), 115%. Moreover, the nuclei count, normalised in test [1] (setting [28]) came out at 114%; in test [1] (setting [12]), 108%. The p53-positive nuclei, normalised is 0.0152% (inactive) in test [2] (setting [29]); -0.136% (inactive) in test [2] (setting [30]); -0.0948% (inactive) in test [2] (setting [31]); -0.00827% (inactive) in test [2] (setting [17]); -0.00172% in test [2] (setting [32]); -0.0227% in test [2] (setting [33]). Also, the values for the p53-positive nuclei, normalised in test [2] (setting [34]) and in test [2] (setting [22]) were -0.0802% and -0.136%, respectively.
As to `O=C1OC[C@@H](Cc2cccc(O)c2)[C@@H]1Cc1cccc(O)c1`, the nuclei count, normalised worked out at 111% in test [1] (measured here: cell number at 24 h, concentration not given here) and 114% in test [1] (measured here: cell number at 48 h, concentration not given here). The p53-positive nuclei, normalised was -0.147% (inactive) in test [2] (concentration not given here) and -0.118% in test [2] (measured here: p53 positive nuclei at 24 h, concentration not given here).
Take `COC1C[C@H]2CCC(C)[C@@](O)(O2)C(=O)C(=O)N2CCCC[C@H]2C(=O)OC(C(C)CC2CCC(OP(C)(C)=O)C(OC)C2)CC(=O)C(C)C=C(C)C(O)C(OC)C(=O)C(C)CC(C)C=CC=CC=C1C` (stereo partly specified): the values for the nuclei count, normalised in test [1] (setting [6]) and in test [1] (setting [11]) were 108% and 105%, respectively. For the same compound, the p53-positive nuclei, normalised in test [2] (setting [16]) is -0.656% (inactive); in test [2] (setting [21]), -0.202%.
Turning to `Cc1c(CN2CCN(C(=O)C(C)O)CC2)sc2c(N3CCOCC3)nc(-c3cnc(N)nc3)nc12` (stereo unspecified), the nuclei count, normalised in test [1] (setting [23]) was 107%; in test [1] (setting [24]), 110%; in test [1] (setting [25]) it was 89.3%; in test [1] (setting [6]), 82.6%; in test [1] (setting [7]), 84.4%; in test [1] (setting [26]), 113%. Further, the nuclei count, normalised in test [1] (setting [27]) was found to be 112%; in test [1] (setting [28]) it was 89%; in test [1] (setting [11]), 84%; in test [1] (setting [12]), 88.2%. For the same compound, the p53-positive nuclei, normalised in test [2] (setting [29]) is 0.00265% (inactive); in test [2] (setting [30]), -0.106% (inactive); in test [2] (setting [31]), -0.151% (inactive); in test [2] (setting [16]), -0.349% (inactive); in test [2] (setting [17]), -0.157% (inactive); in test [2] (setting [32]), 0.036%. The p53-positive nuclei, normalised in test [2] (setting [33]) was -0.106%; in test [2] (setting [34]) it was -0.151%; in test [2] (setting [21]), -0.356%; in test [2] (setting [22]) it was -0.0302%.
Consider `CS(=O)(=O)N1CCN(Cc2cc3nc(-c4cccc5[nH]ncc45)nc(N4CCOCC4)c3s2)CC1`, for which the nuclei count, normalised in test [1] (setting [3]) was 89.1%; in test [1] (setting [23]), 105%; in test [1] (setting [4]) it was 97%; in test [1] (setting [24]), 93.5%; in test [1] (setting [5]), 84.9%; in test [1] (setting [25]) it was 94%. Moreover, the nuclei count, normalised in test [1] (setting [6]) was 97.5%; in test [1] (setting [7]), 66.1% and 64.1%; in test [1] (setting [8]) it was 97%; in test [1] (setting [26]) it was 109%; in test [1] (setting [9]) it was 100%; in test [1] (setting [27]), 93.5%. Besides, the nuclei count, normalised was 87.3% in test [1] (setting [10]); 89.3% in test [1] (setting [28]); 101% in test [1] (setting [11]); 56.3% and 65.9% in test [1] (setting [12]). Moreover, the p53-positive nuclei, normalised in test [2] (setting [13]) was -0.00738% (inactive); in test [2] (setting [29]) it was -0.168% (inactive); in test [2] (setting [14]), -0.0603% (inactive); in test [2] (setting [30]), -0.297% (inactive); in test [2] (setting [15]), -0.0683% (inactive); in test [2] (setting [31]), -0.297% (inactive). Further, the p53-positive nuclei, normalised in test [2] (setting [16]) was -0.619% (inactive); in test [2] (setting [17]), -0.184% (inactive) and -0.277% (inactive); in test [2] (setting [18]), -0.0723%; in test [2] (setting [32]), 0.26%; in test [2] (setting [19]), -0.0265%; in test [2] (setting [33]), -0.0433%. Besides, the p53-positive nuclei, normalised in test [2] (setting [20]) is -0.14%; in test [2] (setting [34]), -0.0447%; in test [2] (setting [21]), -0.329%; in test [2] (setting [22]), -0.00819% and -0.118%.
Turning to `COc1ccc(-c2nc(N3CCOCC3)c3sc(CN(C)c4ncc(C(=O)NO)cn4)cc3n2)cn1`, the nuclei count, normalised in test [1] (setting [23]) amounted to 47.5%; in test [1] (setting [24]), 43.3%; in test [1] (setting [25]), 39.6%; in test [1] (setting [6]) it was 33.2%; in test [1] (setting [7]), 31.5%; in test [1] (setting [26]) it was 22.9%. The nuclei count, normalised in test [1] (setting [27]) came out at 21.1%; in test [1] (setting [28]) it was 24.2%; in test [1] (setting [11]) it was 21.9%; in test [1] (setting [12]), 19%. Besides, the p53-positive nuclei, normalised in test [2] (setting [29]) is 96.8% (active); in test [2] (setting [30]) it was 94.6% (active); in test [2] (setting [31]), 98.6% (active); in test [2] (setting [16]), 65.1% (active); in test [2] (setting [17]) it was 81.6% (active); in test [2] (setting [32]), 77.1%. Also, the p53-positive nuclei, normalised worked out at 75.3% in test [2] (setting [33]), 81.2% in test [2] (setting [34]), 43.2% in test [2] (setting [21]) and 59% in test [2] (setting [22]).
